Source: PubChem BioAssay (NCI)
Compounds without any hit were thinned out: in the full panel of roughly 83,000, 20% have a hit.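 Treatment: one concentration, 48 hours, 96-well format. Scoring: percent growth, with anything below 10 considered active.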 Activity calls are given as the source filed them.

Assays:
Assay in all cases: NCI-60 one-dose screen, 48 h (100 = growth as untreated, 0 = no growth, -100 = all killed)
Conditions in all cases: 10 µM unless noted
HCT-15 colon = test system: HCT-15 colon
HT29 colon = test system: HT29 colon
SNB-75 CNS = test system: SNB-75 CNS
U251 CNS = test system: U251 CNS
PC-3 prostate = test system: PC-3 prostate
SK-MEL-5 melanoma = test system: SK-MEL-5 melanoma
UACC-62 melanoma = test system: UACC-62 melanoma
SK-MEL-28 melanoma = test system: SK-MEL-28 melanoma
LOX IMVI melanoma = test system: LOX IMVI melanoma
SNB-19 CNS = test system: SNB-19 CNS

Measured: growth

Cc1cc(O)cc(O)c1N=NC1=NCCS1
inactive: HCT-15 colon 102% | HT29 colon 95.7% | SNB-75 CNS 81.7% | U251 CNS 105% | PC-3 prostate 107% | SK-MEL-5 melanoma 111% | UACC-62 melanoma 99.5% | SK-MEL-28 melanoma 98.5%

COc1cccc2c1-c1ccccc1C2=O
active: SK-MEL-5 melanoma 9.97%
inactive: HCT-15 colon 33.3% | HT29 colon 17.5% | SNB-75 CNS 18.1% | U251 CNS 17.8% | PC-3 prostate 28.1% | UACC-62 melanoma 33.3% | LOX IMVI melanoma 40.3% | SK-MEL-28 melanoma 47.9%

O=C(Nc1nc(-c2ccccc2)cs1)c1cc(-c2ccc(Br)cc2)nc2ccccc12
inactive: HCT-15 colon 33% | HT29 colon 39.8% | SNB-75 CNS 85.1% | U251 CNS 42% | PC-3 prostate 28.9% | SK-MEL-5 melanoma 54.8% | UACC-62 melanoma 50.5% | LOX IMVI melanoma 42.7% | SK-MEL-28 melanoma 68.3%

Cc1cc(C)cc(Nc2nccc(-c3c(-c4ccc(F)cc4)ncn3C3CCNCC3)n2)c1
active: HCT-15 colon 9.67% | HT29 colon -0.976% | SK-MEL-5 melanoma -87.6% | LOX IMVI melanoma -81.3%
inactive: SNB-75 CNS 17% | U251 CNS 13.1% | PC-3 prostate 15.4% | UACC-62 melanoma 21.6%

C=CCn1c(CN2CCN(c3cc4c(cc3F)c(=O)c(C(=O)O)cn4C3CC3)CC2)n[nH]c1=S
inactive: HCT-15 colon 103% | HT29 colon 90.5% | SNB-75 CNS 99.8% | U251 CNS 103% | PC-3 prostate 101% | SK-MEL-5 melanoma 106% | UACC-62 melanoma 99.9% | LOX IMVI melanoma 81.8% | SK-MEL-28 melanoma 97.2%

c1ccc2c3c([nH]c2c1)C(c1ccc(C2NCCc4c2[nH]c2ccccc42)cc1)NCC3 (stereo not given)
active: HCT-15 colon -65.8% | HT29 colon -74.2% | SNB-75 CNS -11.4% | U251 CNS -92.6% | SK-MEL-5 melanoma -92.9% | UACC-62 melanoma -69.9% | SK-MEL-28 melanoma -52.8%
inactive: PC-3 prostate 16.8%

COc1cc(/C=C/C(=O)c2ccc(NC(=O)CSc3nnc(-c4cc(OC)c(OC)c(OC)c4)n3-c3ccccc3)cc2)cc(OC)c1OC
active: HCT-15 colon -37.6% | HT29 colon 1.25% | U251 CNS -8.68%
inactive: SNB-75 CNS 45.4% | PC-3 prostate 28% | SK-MEL-5 melanoma 17.6% | UACC-62 melanoma 20.8% | SK-MEL-28 melanoma 33.3%

Cc1cc(C)c(NC(=O)c2sc3nc4c(cc3c2N)CCCCCC4)c(C)c1
inactive: HCT-15 colon 41.1% | HT29 colon 19% | SNB-75 CNS 57.6% | U251 CNS 35.3% | PC-3 prostate 47.9% | SK-MEL-5 melanoma 57.1% | UACC-62 melanoma 34.5% | LOX IMVI melanoma 58.7% | SK-MEL-28 melanoma 75.2%

C#Cc1cccc(Nc2ncnc3ccc(NC(=O)c4ccccc4)cc23)c1
inactive: HCT-15 colon 65.3% | HT29 colon 82.4% | SNB-75 CNS 67.2% | U251 CNS 85.4% | PC-3 prostate 75.8% | SK-MEL-5 melanoma 95.5% | UACC-62 melanoma 95.2% | LOX IMVI melanoma 81.7% | SK-MEL-28 melanoma 93.9%

COc1cc(C)ccc1Oc1nc(Nc2ccc(N3CCOCC3)cc2)ncc1N=Cc1cc(C(F)(F)F)cc(C(F)(F)F)c1
inactive: HT29 colon 64.5% | SNB-75 CNS 40.1% | SNB-19 CNS 94.4% | U251 CNS 71.5% | PC-3 prostate 77.4% | SK-MEL-5 melanoma 91% | UACC-62 melanoma 81% | LOX IMVI melanoma 61.3% | SK-MEL-28 melanoma 96.7%

C/C(=N\NC(=O)c1ccncc1)c1ccc(N)cc1
inactive: HT29 colon 97.2% | SNB-75 CNS 88.8% | SNB-19 CNS 94.6% | U251 CNS 97.7% | PC-3 prostate 85.8% | SK-MEL-5 melanoma 98.8% | UACC-62 melanoma 93.6% | LOX IMVI melanoma 98% | SK-MEL-28 melanoma 106%

CCCn1cc(/C=N\N=C2\C(=O)Nc3ccc(C)cc32)c2ccccc21
active: LOX IMVI melanoma 4.42%
inactive: HT29 colon 17.1% | SNB-75 CNS 85.6% | U251 CNS 40% | PC-3 prostate 18% | SK-MEL-5 melanoma 49.1% | UACC-62 melanoma 40.4% | SK-MEL-28 melanoma 59.4%

COCCOCCOCc1n(Cc2ccc3ccccc3n2)c2ccccc2[n+]1Cc1ccc2ccccc2n1
active: SNB-75 CNS 4.56% | SK-MEL-5 melanoma -14.6%
inactive: HT29 colon 15.3% | SNB-19 CNS 22.4% | U251 CNS 10.8% | PC-3 prostate 13.7% | UACC-62 melanoma 14.5% | LOX IMVI melanoma 28.6% | SK-MEL-28 melanoma 41.8%

CC(C)(C)c1nn(-c2ccccc2)c2c1COCN2Cc1ccc(Cl)cc1
inactive: HT29 colon 65.7% | SNB-75 CNS 95.1% | SNB-19 CNS 92.4% | U251 CNS 90.3% | PC-3 prostate 63.6% | SK-MEL-5 melanoma 82.2% | UACC-62 melanoma 72.8% | LOX IMVI melanoma 85% | SK-MEL-28 melanoma 100%

O=C(O)c1cc(N=Nc2ccc(-c3ccc(N=Nc4c(S(=O)(=O)O)cc5ccc(Nc6ccccc6)cc5c4O)cc3)cc2)ccc1O
inactive: HT29 colon 99.9% | SNB-75 CNS 85.2% | SNB-19 CNS 102% | U251 CNS 103% | PC-3 prostate 96.4% | SK-MEL-5 melanoma 106% | UACC-62 melanoma 93.7% | LOX IMVI melanoma 95.6% | SK-MEL-28 melanoma 107%

CC(=O)Nc1ccc2c(c1)Cc1cc(F)ccc1-2
inactive: HT29 colon 92.2% | SNB-75 CNS 87.4% | SNB-19 CNS 103% | U251 CNS 95.5% | PC-3 prostate 95.5% | SK-MEL-5 melanoma 102% | UACC-62 melanoma 90.7% | LOX IMVI melanoma 95.8% | SK-MEL-28 melanoma 117%

COc1cc(NC(=O)Nc2cnc(Nc3ccc(N4CCOCC4)cc3)nc2Oc2ccc(C(F)(F)F)cc2)cc(OC)c1
inactive: HT29 colon 95.5% | SNB-75 CNS 84.4% | SNB-19 CNS 99.5% | U251 CNS 97.3% | PC-3 prostate 93.3% | SK-MEL-5 melanoma 101% | UACC-62 melanoma 105% | LOX IMVI melanoma 95.6% | SK-MEL-28 melanoma 116%

N#C/C(=C/c1ccc(O)c([N+](=O)[O-])c1)c1nc(-c2ccc([N+](=O)[O-])cc2)cs1
inactive: HT29 colon 52.7% | SNB-75 CNS 80.5% | SNB-19 CNS 34.5% | U251 CNS 22.1% | PC-3 prostate 29.9% | LOX IMVI melanoma 38.2% | SK-MEL-28 melanoma 35.5%
active: SK-MEL-5 melanoma 5.51% | UACC-62 melanoma -17.2%

COC1=CC=CC2(OC)C3(O)CCCc4cccc(c43)N3C(=O)COC132 (stereo not given)
inactive: HT29 colon 97.2% | SNB-75 CNS 84.2% | SNB-19 CNS 101% | U251 CNS 97.3% | PC-3 prostate 95.4% | SK-MEL-5 melanoma 104% | UACC-62 melanoma 92% | LOX IMVI melanoma 97.7% | SK-MEL-28 melanoma 111%

O=C1NC(SCc2ccc(F)cc2)=N/C1=C/c1cccc(OCc2ccc(Cl)cc2)c1
active: U251 CNS -41.2%
inactive: HT29 colon 68.1% | SNB-75 CNS 50.7% | SNB-19 CNS 33.4% | PC-3 prostate 77.5% | SK-MEL-5 melanoma 83% | UACC-62 melanoma 72% | LOX IMVI melanoma 24.7% | SK-MEL-28 melanoma 91.2%

NC(=O)c1ccc2nc3c(n2c1)C(=O)C(=O)c1ccccc1-3
active: HT29 colon -7.62% | SNB-75 CNS -95% | SNB-19 CNS -97.5% | U251 CNS -98.6% | PC-3 prostate -48.3% | SK-MEL-5 melanoma -100% | UACC-62 melanoma -94.1% | LOX IMVI melanoma -78.4% | SK-MEL-28 melanoma -82.2%

COC(=O)/C=C1\SC(=Nc2ccc(F)cc2)N(CCc2c[nH]c3ccccc23)C1=O
inactive: HT29 colon 66.3% | SNB-75 CNS 108% | SNB-19 CNS 103% | U251 CNS 98.2% | PC-3 prostate 87.9% | SK-MEL-5 melanoma 99.5% | UACC-62 melanoma 82.6% | LOX IMVI melanoma 90% | SK-MEL-28 melanoma 112%

C=C1C(=O)O[C@H]2[C@H]1CC/C(COC(=O)Nc1nc3ccccc3[nH]1)=C\CC[C@@]1(C)O[C@@H]21
inactive: HT29 colon 42.2% | SNB-75 CNS 75.7% | SNB-19 CNS 91.1% | U251 CNS 90.2% | PC-3 prostate 67.5% | SK-MEL-5 melanoma 83.7% | UACC-62 melanoma 53.9% | SK-MEL-28 melanoma 61.4%

COc1ccc(C2N(c3cc(OC)c(OC)c(OC)c3)C(=O)C2(F)F)cc1F (stereo not given)
inactive: HT29 colon 11.2% | SNB-75 CNS 64.7% | SNB-19 CNS 52.9% | U251 CNS 41.6% | PC-3 prostate 35.9% | UACC-62 melanoma 55.5% | LOX IMVI melanoma 27.1% | SK-MEL-28 melanoma 77.2%
active: SK-MEL-5 melanoma 8.08%

NC(=O)C(O)(c1ccccc1)c1ccccc1
inactive: HT29 colon 92.3% | SNB-75 CNS 89% | SNB-19 CNS 99.4% | U251 CNS 101% | PC-3 prostate 87.3% | SK-MEL-5 melanoma 106% | UACC-62 melanoma 95.9% | LOX IMVI melanoma 100% | SK-MEL-28 melanoma 112%

CC[C@]12C=CCN3CC[C@@]4(c5cc(NC(=O)CCC(=O)O[C@H]6CC[C@H]7[C@@H]8CC[C@H]9CC(=O)CC[C@]9(C)[C@H]8CC[C@]67C)c(OC)cc5N(C)[C@H]4[C@@](O)(C(=O)OC)[C@@H]1OC(C)=O)[C@@H]32
inactive: HT29 colon 39% | SNB-75 CNS 57.1% | SNB-19 CNS 84.7% | U251 CNS 64.3% | PC-3 prostate 47.7% | SK-MEL-5 melanoma 54.4% | UACC-62 melanoma 81.2% | LOX IMVI melanoma 78.1% | SK-MEL-28 melanoma 92.5%

CC1(C)[C@@H](O)CC[C@]2(C)[C@H]3CC[C@@H]4[C@H]5[C@H](c6cn(-c7ccccc7)nn6)CC[C@]5(CO)CC[C@@]4(C)[C@]3(C)CC[C@@H]12
inactive: HT29 colon 84.7% | SNB-75 CNS 81.9% | SNB-19 CNS 93.1% | U251 CNS 89.6% | PC-3 prostate 52.8% | SK-MEL-5 melanoma 83.7% | UACC-62 melanoma 79.6% | LOX IMVI melanoma 95.6% | SK-MEL-28 melanoma 88.7%

COc1ccc(-c2cc(-c3nnc(SCC(=O)Nc4ccc(/C(C)=N\O)cc4)n3-c3ccccc3)c3cc(OC)ccc3n2)cc1
active: LOX IMVI melanoma -36.4%
inactive: HT29 colon 79.8% | SNB-75 CNS 80.3% | SNB-19 CNS 77.9% | U251 CNS 78.1% | PC-3 prostate 61.1% | SK-MEL-5 melanoma 83.8% | UACC-62 melanoma 49% | SK-MEL-28 melanoma 95.4%

C=C(C)[C@@H]1CC[C@]2(C(=O)N=C=S)CC[C@]3(C)[C@H](CC[C@@H]4[C@@]5(C)CCC(=O)C(C)(C)[C@@H]5CC[C@]43C)[C@@H]12
inactive: HT29 colon 15.5% | SNB-75 CNS 43.6% | SNB-19 CNS 28.1% | U251 CNS 23.9% | PC-3 prostate 20.8% | SK-MEL-5 melanoma 77.7% | UACC-62 melanoma 44.5% | LOX IMVI melanoma 41.4% | SK-MEL-28 melanoma 66%
